In the supplement of paper PMC3545927:
This is one part of the list. The true hit rate is not given.

Target: furin, P09958
Test: furin cleavage Z-score vs untreated control; higher = more cleavage, active = 3.5 or more, inactive = 1 or less, 8 variable residues between constant flanks
Method in brief: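 Sequencing of released DNA, tagged with adapters by PCR, gave read counts used as abundance. That DNA was freed when purified furin cut N-terminally bead-bound 8-mer peptides fused to a cDNA oligonucleotide, in 0.01 ml reactions at 1:10 enzyme:substrate in 50 mM HEPES pH 7.5 with CaCl2 and NaCl, lasting 7.5, 15 or 30 min. The cleavage Z-score was the lowess-adjusted log count versus furin-free reactions, scaled by median absolute deviation.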

Chain of furin, P09958 (P09958 whole entry): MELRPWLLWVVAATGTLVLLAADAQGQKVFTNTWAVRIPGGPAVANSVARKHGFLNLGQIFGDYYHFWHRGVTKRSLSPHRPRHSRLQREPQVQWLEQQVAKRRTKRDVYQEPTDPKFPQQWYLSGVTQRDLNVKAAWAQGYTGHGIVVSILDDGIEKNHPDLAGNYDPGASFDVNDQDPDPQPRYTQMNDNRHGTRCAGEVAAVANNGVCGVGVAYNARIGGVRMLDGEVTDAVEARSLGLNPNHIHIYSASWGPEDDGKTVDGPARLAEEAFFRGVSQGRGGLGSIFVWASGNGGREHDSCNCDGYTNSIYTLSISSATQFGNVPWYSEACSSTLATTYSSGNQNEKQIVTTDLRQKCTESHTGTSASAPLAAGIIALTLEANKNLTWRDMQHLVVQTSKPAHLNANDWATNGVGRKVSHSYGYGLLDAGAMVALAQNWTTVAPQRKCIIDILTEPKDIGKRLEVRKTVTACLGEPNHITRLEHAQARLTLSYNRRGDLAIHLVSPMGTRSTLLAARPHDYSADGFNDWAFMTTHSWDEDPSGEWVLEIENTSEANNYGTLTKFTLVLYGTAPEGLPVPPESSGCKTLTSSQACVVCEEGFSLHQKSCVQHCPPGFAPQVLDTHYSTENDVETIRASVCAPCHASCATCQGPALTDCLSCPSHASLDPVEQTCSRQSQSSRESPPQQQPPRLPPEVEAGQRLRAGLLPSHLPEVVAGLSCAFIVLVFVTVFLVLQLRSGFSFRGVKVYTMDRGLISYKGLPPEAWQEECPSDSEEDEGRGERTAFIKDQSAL

CARRHRRPRRAGNASASA [FS-1074] was tested, and the “furin cleavage Z-score” value (7.5 min) was 5.28 (active), the “furin cleavage Z-score” value (15 min) was 6.77 (active) and the “furin cleavage Z-score” value (30 min) was 6.21 (active).

In the case of CARRHRKKKRAGNASASA [FS-918], the “furin cleavage Z-score” value (7.5 min) is reported as 0.00638 (inactive), the “furin cleavage Z-score” value (15 min) is reported as 0.147 (inactive) and the “furin cleavage Z-score” value (30 min) is reported as 0.539 (inactive).

For CARRHRTYRWAGNASASA [FS-864], the “furin cleavage Z-score” value (7.5 min) was 7.43 (active), the “furin cleavage Z-score” value (15 min) was 9.85 (active) and the “furin cleavage Z-score” value (30 min) was 11.3 (active).

For CARAERRPRRAGNASASA [FS-1059], the “furin cleavage Z-score” value (7.5 min) was 8.38 (active), the “furin cleavage Z-score” value (15 min) was 9.79 (active) and the “furin cleavage Z-score” value (30 min) was 8.17 (active).

CARAERAARFAGNASASA [FS-185] was tested, and the “furin cleavage Z-score” value (7.5 min) was 0.624 (inactive), the “furin cleavage Z-score” value (15 min) was 2.79 and the “furin cleavage Z-score” value (30 min) was 2.55.

In the case of CAKEVKAAASAGNASASA [HC1405], the “furin cleavage Z-score” value (7.5 min) is reported as 0.037 (inactive), the “furin cleavage Z-score” value (15 min) is reported as -0.691 (inactive) and the “furin cleavage Z-score” value (30 min) is reported as 0.852 (inactive).

CAKYLFNWAVAGNASASA [HC1632] was tested, and the “furin cleavage Z-score” value (7.5 min) was -0.0484 (inactive), the “furin cleavage Z-score” value (15 min) was 0.619 (inactive) and the “furin cleavage Z-score” value (30 min) was 0.965 (inactive).

For CASSECTTPCAGNASASA [HC1143], the “furin cleavage Z-score” value (7.5 min) was -0.401 (inactive), the “furin cleavage Z-score” value (15 min) was 1.52 and the “furin cleavage Z-score” value (30 min) was 0.461 (inactive).

In the case of CATVCCSMSYAGNASASA [HC1998], the “furin cleavage Z-score” value (7.5 min) is reported as 0.937 (inactive), the “furin cleavage Z-score” value (15 min) is reported as 0.131 (inactive) and the “furin cleavage Z-score” value (30 min) is reported as 0.837 (inactive).

CAGAGLAGAAAGNASASA [HC1076] was tested, and the “furin cleavage Z-score” value (7.5 min) was -0.496 (inactive), the “furin cleavage Z-score” value (15 min) was -0.493 (inactive) and the “furin cleavage Z-score” value (30 min) was -0.847 (inactive).

With CAHHSPLKRSAGNASASA [FS-30] the “furin cleavage Z-score” value (7.5 min) was -0.21 (inactive), the “furin cleavage Z-score” value (15 min) was 0.983 (inactive) and the “furin cleavage Z-score” value (30 min) was 1.29.

In the case of CAAVARLKRSAGNASASA [FS-218], the “furin cleavage Z-score” value (7.5 min) is reported as 12.9 (active), the “furin cleavage Z-score” value (15 min) is reported as 11 (active) and the “furin cleavage Z-score” value (30 min) is reported as 9 (active).

For CATIKRLKRSAGNASASA [FS-97], the “furin cleavage Z-score” value (7.5 min) was 11.2 (active), the “furin cleavage Z-score” value (15 min) was 11.4 (active) and the “furin cleavage Z-score” value (30 min) was 9.36 (active).

In the case of CATIKRSVISAGNASASA [FS-2853], the “furin cleavage Z-score” value (7.5 min) is reported as 0.545 (inactive), the “furin cleavage Z-score” value (15 min) is reported as 0.855 (inactive) and the “furin cleavage Z-score” value (30 min) is reported as -1.24 (inactive).

With CAEDPCHRPSAGNASASA [HC2331] the “furin cleavage Z-score” value (7.5 min) was -1.74 (inactive), the “furin cleavage Z-score” value (15 min) was -0.655 (inactive) and the “furin cleavage Z-score” value (30 min) was 0.261 (inactive).

CAGAVQWMNRAGNASASA [HC1116] was tested, and the “furin cleavage Z-score” value (7.5 min) was 0.142 (inactive), the “furin cleavage Z-score” value (15 min) was 1.71 and the “furin cleavage Z-score” value (30 min) was -0.148 (inactive).

CAKLNRKYRSAGNASASA [FS-1132] was tested, and the “furin cleavage Z-score” value (7.5 min) was 9.69 (active), the “furin cleavage Z-score” value (15 min) was 8.1 (active) and the “furin cleavage Z-score” value (30 min) was 6.59 (active).

With CAHQRRKYRSAGNASASA [FS-796] the “furin cleavage Z-score” value (7.5 min) was 4.89 (active), the “furin cleavage Z-score” value (15 min) was 5.12 (active) and the “furin cleavage Z-score” value (30 min) was 6.05 (active).

For CAKLNRRSRKAGNASASA [FS-810], the “furin cleavage Z-score” value (7.5 min) was 4.08 (active), the “furin cleavage Z-score” value (15 min) was 6.18 (active) and the “furin cleavage Z-score” value (30 min) was 5.19 (active).

In the case of CAEAIYQCCDAGNASASA [HC1489], the “furin cleavage Z-score” value (7.5 min) is reported as 1.16, the “furin cleavage Z-score” value (15 min) is reported as 0.588 (inactive) and the “furin cleavage Z-score” value (30 min) is reported as 0.702 (inactive).

With CATIFKIRMYAGNASASA [HC473] the “furin cleavage Z-score” value (7.5 min) was -0.151 (inactive), the “furin cleavage Z-score” value (15 min) was 0.348 (inactive) and the “furin cleavage Z-score” value (30 min) was -1.46 (inactive).

CASLCRYRRVAGNASASA [FS-1657] was tested, and the “furin cleavage Z-score” value (7.5 min) was 7.05 (active), the “furin cleavage Z-score” value (15 min) was 6.79 (active) and the “furin cleavage Z-score” value (30 min) was 8.55 (active).

For CAGKFRYRRVAGNASASA [FS-242], the “furin cleavage Z-score” value (7.5 min) was 9.76 (active), the “furin cleavage Z-score” value (15 min) was 11.9 (active) and the “furin cleavage Z-score” value (30 min) was 8.82 (active).

For CASLMAFTAAAGNASASA [HC1055], the “furin cleavage Z-score” value (7.5 min) was -0.632 (inactive), the “furin cleavage Z-score” value (15 min) was -0.242 (inactive) and the “furin cleavage Z-score” value (30 min) was -1.13 (inactive).

For CAAAASKVKAAGNASASA [HC1407], the “furin cleavage Z-score” value (7.5 min) was 0.991 (inactive), the “furin cleavage Z-score” value (15 min) was -0.764 (inactive) and the “furin cleavage Z-score” value (30 min) was -0.995 (inactive).

In the case of CAVCAAILRRAGNASASA [HC1109], the “furin cleavage Z-score” value (7.5 min) is reported as -1.76 (inactive), the “furin cleavage Z-score” value (15 min) is reported as -0.361 (inactive) and the “furin cleavage Z-score” value (30 min) is reported as 0.614 (inactive).

In the case of CARARRAVDKAGNASASA [FS-2252], the “furin cleavage Z-score” value (7.5 min) is reported as 6.76 (active), the “furin cleavage Z-score” value (15 min) is reported as 6.96 (active) and the “furin cleavage Z-score” value (30 min) is reported as 6.15 (active).

With CARCIRAFCRAGNASASA [FS-2897] the “furin cleavage Z-score” value (7.5 min) was -0.211 (inactive), the “furin cleavage Z-score” value (15 min) was 0.945 (inactive) and the “furin cleavage Z-score” value (30 min) was 0.335 (inactive).

With CARARRAVQKAGNASASA [FS-3149] the “furin cleavage Z-score” value (7.5 min) was 1.2, the “furin cleavage Z-score” value (15 min) was 0.71 (inactive) and the “furin cleavage Z-score” value (30 min) was 1.68.

CARARRAIAAAGNASASA [FS-3148] was tested, and the “furin cleavage Z-score” value (7.5 min) was 5.95 (active), the “furin cleavage Z-score” value (15 min) was 5.73 (active) and the “furin cleavage Z-score” value (30 min) was 4.12 (active).

In the case of CARARRQDVKAGNASASA [FS-2649], the “furin cleavage Z-score” value (7.5 min) is reported as 0.761 (inactive), the “furin cleavage Z-score” value (15 min) is reported as 0.529 (inactive) and the “furin cleavage Z-score” value (30 min) is reported as 2.07.

With CARARRALRRAGNASASA [FS-2130] the “furin cleavage Z-score” value (7.5 min) was 3.99 (active), the “furin cleavage Z-score” value (15 min) was 4.89 (active) and the “furin cleavage Z-score” value (30 min) was 7.04 (active).

With CARCRRALRRAGNASASA [FS-1687] the “furin cleavage Z-score” value (7.5 min) was 3.87 (active), the “furin cleavage Z-score” value (15 min) was 3.85 (active) and the “furin cleavage Z-score” value (30 min) was 7.16 (active).

CARARRVTDAAGNASASA [FS-2890] was tested, and the “furin cleavage Z-score” value (7.5 min) was -1.51 (inactive), the “furin cleavage Z-score” value (15 min) was -0.986 (inactive) and the “furin cleavage Z-score” value (30 min) was -0.304 (inactive).

With CARARRVLEAAGNASASA [FS-1685] the “furin cleavage Z-score” value (7.5 min) was -0.496 (inactive), the “furin cleavage Z-score” value (15 min) was -0.739 (inactive) and the “furin cleavage Z-score” value (30 min) was -0.66 (inactive).

CAAGVGIYLLAGNASASA [HC1661] was tested, and the “furin cleavage Z-score” value (7.5 min) was -0.0484 (inactive), the “furin cleavage Z-score” value (15 min) was -0.628 (inactive) and the “furin cleavage Z-score” value (30 min) was 0.389 (inactive).

In the case of CARLHGLSAFAGNASASA [HC1603], the “furin cleavage Z-score” value (7.5 min) is reported as -0.521 (inactive), the “furin cleavage Z-score” value (15 min) is reported as -1.08 (inactive) and the “furin cleavage Z-score” value (30 min) is reported as 0.0737 (inactive).

CAFTPCSGSWAGNASASA [HC1827] was tested, and the “furin cleavage Z-score” value (7.5 min) was -0.899 (inactive), the “furin cleavage Z-score” value (15 min) was -0.656 (inactive) and the “furin cleavage Z-score” value (30 min) was -0.511 (inactive).

In the case of CACEMEECSQAGNASASA [HC1800], the “furin cleavage Z-score” value (7.5 min) is reported as -0.225 (inactive), the “furin cleavage Z-score” value (15 min) is reported as 0.44 (inactive) and the “furin cleavage Z-score” value (30 min) is reported as -0.298 (inactive).

For CARLRKGCGAAGNASASA [FS-2157], the “furin cleavage Z-score” value (7.5 min) was -0.162 (inactive), the “furin cleavage Z-score” value (15 min) was 0.798 (inactive) and the “furin cleavage Z-score” value (30 min) was -0.0332 (inactive).

In the case of CALEGRRKRAAGNASASA [FS-938], the “furin cleavage Z-score” value (7.5 min) is reported as 9.45 (active), the “furin cleavage Z-score” value (15 min) is reported as 10.2 (active) and the “furin cleavage Z-score” value (30 min) is reported as 8.2 (active).

In the case of CAQKGRVRRAAGNASASA [FS-78], the “furin cleavage Z-score” value (7.5 min) is reported as 11.9 (active), the “furin cleavage Z-score” value (15 min) is reported as 10.5 (active) and the “furin cleavage Z-score” value (30 min) is reported as 7.65 (active).

CAGKVRLRRAAGNASASA [FS-655] was tested, and the “furin cleavage Z-score” value (7.5 min) was 8.27 (active), the “furin cleavage Z-score” value (15 min) was 7.38 (active) and the “furin cleavage Z-score” value (30 min) was 7.81 (active).

CAAPRRLRRAAGNASASA [FS-7] was tested, and the “furin cleavage Z-score” value (7.5 min) was 6.44 (active), the “furin cleavage Z-score” value (15 min) was 6.75 (active) and the “furin cleavage Z-score” value (30 min) was 5.94 (active).

With CAGKVLIDILAGNASASA [HC1083] the “furin cleavage Z-score” value (7.5 min) was -0.625 (inactive), the “furin cleavage Z-score” value (15 min) was -0.337 (inactive) and the “furin cleavage Z-score” value (30 min) was -0.826 (inactive).
